From PubChem BioAssay
Values without a mark were called inactive. How the calls were made is not given here.

What follows are compounds tested against Pantothenate synthetase (Mycobacterium tuberculosis (strain ATCC 25618 / H37Rv)) (UniProt P9WIL5) (assay: Recombinant Mtb pantothenate synthetase (PanC) inhibitors, coupled enzyme, confirmatory (AID 375;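 further: 0% = full reaction with vehicle and 100% = no enzyme background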)). Conditions: coupled enzyme assay; at 10 µM, active compounds read high.
Pantothenate synthetase (Mycobacterium tuberculosis (strain ATCC 25618 / H37Rv)), sequence (P9WIL5 whole entry, looked up): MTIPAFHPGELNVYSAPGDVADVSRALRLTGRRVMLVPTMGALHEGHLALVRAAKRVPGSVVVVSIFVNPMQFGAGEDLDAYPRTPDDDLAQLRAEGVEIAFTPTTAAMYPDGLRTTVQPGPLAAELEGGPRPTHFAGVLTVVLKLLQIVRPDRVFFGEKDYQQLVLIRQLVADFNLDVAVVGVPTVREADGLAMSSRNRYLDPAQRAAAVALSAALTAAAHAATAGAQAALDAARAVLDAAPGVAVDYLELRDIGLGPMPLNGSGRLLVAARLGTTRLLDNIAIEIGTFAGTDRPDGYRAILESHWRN

`Cc1ccc(-c2cc(C(F)F)nc(NCc3cccnc3)n2)cc1` was tested. Which inhibition did it give?
The inhibition was 0%.

Which inhibition does the source give for `CCC(=O)OC1(C#CCOc2ccc(OC)cc2)CCN(C)CC1` here?
Its inhibition is 0%.

For `O=C(CN(Cc1cccs1)C(=O)CNS(=O)(=O)c1ccccc1)NCc1ccco1`, which inhibition is on record?
Its inhibition is 3%.

For `COC(=O)c1cc(OC)c(OC)cc1NC(=O)CCC1CCCC1`, which inhibition is on record?
Its inhibition is 0%.

How did the inhibition turn out when `CC(C)(C)n1ncc2c(=O)n(CC(=O)NCc3ccccc3)cnc21` was run?
Its inhibition is 0%.

With `CC(C)(C)c1ccc(C(=O)N2CCC(C(=O)NCc3ccncc3)CC2)cc1` as the compound, how does the inhibition read?
Its inhibition is 0%.

Which inhibition does the source give for `c1ccc2ncc(-n3cnnn3)cc2c1` here?
The inhibition was 0%.

For `O=S(=O)(NCc1ccc(Cl)cc1)c1cnc[nH]1`, which inhibition is on record?
Its inhibition is 0%.

Which inhibition does the source give for `O=C(Cn1ncc2c(=O)oc3ccccc3c21)NCCCN1CCCC1=O` here?
The inhibition was 0%.

With `CC/C(O)=C(/C#N)c1nnc2n1CCCCC2` as the compound, how does the inhibition read?
Its inhibition is 5%.

Which inhibition does the source give for `Cn1nnnc1SCC(=O)Nc1ccccc1-c1ccccc1` here?
Its inhibition is 2%.

Which inhibition does the source give for `Cc1ccc2occ(CN3CCN(c4ccccc4)CC3)c(=O)c2c1` here?
The inhibition was 0%.

`CC[N+](C)(C)c1cccc(O)c1` was tested. Which inhibition did it give?
The inhibition was 0%.

Which inhibition does the source give for `COc1cccc(NC(=O)N2CCN(C(=O)C(Cc3ccc(OC)c(OC)c3)NC(C)=O)CC2)c1` (stereo not given) here?
Its inhibition is 0%.

For `O=C1CC(c2cccnc2)c2cc3c(cc2N1)OCO3` (stereo not given), which inhibition is on record?
Its inhibition is 0%.

With `CCc1noc(C)c1C(=O)NCCc1ccc(OC)c(OC)c1` as the compound, how does the inhibition read?
The inhibition was 3%.

For `CC(=O)Nc1ccc(S(=O)(=O)Nc2nc3n(n2)C(c2ccccc2)CC(=O)N3)cc1` (stereo not given), which inhibition is on record?
Its inhibition is 0%.

For `Cc1ccc(S(=O)(=O)n2nc(OC(=O)c3ccco3)cc2N)cc1`, which inhibition is on record?
Its inhibition is 2%.

For `O=S1(=O)C=CC(Nc2cccc(Cl)c2)C1` (stereo not given), which inhibition is on record?
Its inhibition is 0%.

Which inhibition does the source give for `Cc1c(C(=O)OCC(C)(C)CN(C)C)oc2ccccc12` here?
Its inhibition is 1%.

`CC(C)(C)C(=O)Cn1c[n+](N)cn1` was tested. Which inhibition did it give?
Its inhibition is 1%.

For `CC(NC(=O)CSc1n[nH]c(=O)n1C1CC1)C12CC3CC(CC(C3)C1)C2` (stereo not given), which inhibition is on record?
Its inhibition is 3%.

With `Cc1ccc(S(=O)(=O)N2CCN(S(C)(=O)=O)C2c2ccccc2)cc1` (stereo not given) as the compound, how does the inhibition read?
The inhibition was 0%.

With `Cc1ccc(Nc2nc(Oc3ccc(=O)[nH]n3)nc(N(C)C)n2)cc1` as the compound, how does the inhibition read?
The inhibition was 0%.

`CC1=C(C(=O)NCc2ccccc2)C(c2ccccc2OCC(N)=O)NC(=O)N1` (stereo not given) was tested. Which inhibition did it give?
The inhibition was 0%.

With `Cc1nc2scc(-c3ccco3)c2c(=O)n1/N=C/N(C)C` as the compound, how does the inhibition read?
Its inhibition is 0%.

With `CCCN(CCC)S(=O)(=O)c1ccc(C(=O)O)cc1` as the compound, how does the inhibition read?
Its inhibition is 0%.

How did the inhibition turn out when `C=CCn1c(SCC(=O)c2ccc(OC)cc2)nnc1C(C)NC(=O)c1cccs1` (stereo not given) was run?
The inhibition was 0%.

`COCCn1c(SCC(=O)Nc2cccc(OC)c2)nnc1-c1ccc(Cl)cc1` was tested. Which inhibition did it give?
Its inhibition is 3%.

With `COc1ccc(Br)cc1CNC(=O)CCc1nc(-c2ccc(C)cc2)no1` as the compound, how does the inhibition read?
The inhibition was 4%.

For `CCOC(=O)c1sc(=NC(=O)c2ccc(OC)c(OC)c2)n(C)c1C`, which inhibition is on record?
Its inhibition is 2%.

With `Nc1cc(N)cc(-c2nc3ccccc3o2)c1` as the compound, how does the inhibition read?
Its inhibition is 4%.

Which inhibition does the source give for `CC(C)Oc1ccc(N2CC(C(=O)Nc3ccccc3F)CC2=O)cc1` (stereo not given) here?
The inhibition was 0%.

For `CC(=O)Oc1cc(C(C)C)c(OCCN(C)C)cc1C`, which inhibition is on record?
The inhibition was 11%.

How did the inhibition turn out when `Cc1cc(N2CCN(C)CC2)nc(N2CCOCC2)n1` was run?
The inhibition was 0%.

For `CC(=O)NC(C)C(=O)OCc1ccc(Cl)cc1Cl` (stereo not given), which inhibition is on record?
The inhibition was 0%.

`CCOC(=O)CSc1nc(C)c(C(=O)OCC)s1` was tested. Which inhibition did it give?
The inhibition was 0%.

With `CC(C)=CC(=O)OCC(=O)NC(=O)NC(C)(C)C` as the compound, how does the inhibition read?
Its inhibition is 0%.

With `CCCSc1nc2c(cnn2-c2ccc(Cl)cc2)c(=O)[nH]1` as the compound, how does the inhibition read?
The inhibition was 0%.

Which inhibition does the source give for `Cc1cc(N2CCN(C3CCCC3)CC2)n2c(nc3ccccc32)c1C#N` here?
The inhibition was 0%.
